# Measurements taken from PubChem BioAssay (NCATS).
# Where “and” joins values, the source holds several entries; their conditions need not be identical. Identical values can stand only once. Records with an inconclusive call do not appear. Entries that show only a call come without a potency. A number with no mark means an inactive call. Calls of active or inactive are those of the source. Calls follow the shape of the dose curve; as a rule, active = well fitted curve in the direction sought with a large enough effect; inconclusive = small, poorly fitted or top-dose-only effect, or another doubt; inactive = no such curve, though single readings can be large; an effect the other way counts as inactive or inconclusive. *1 amine or outer side, *2 acyl side, *3 side chain or, on linkers, in order; H or OH if unused. Where a SMILES comes first, the peptide text is derived from it. Bridges are numbered along the chain shown (N, C = ends). [ ]: non-standard residue; d: D form. PhLac = O=C(O)[CH](O)Cc1ccccc1; NMeV = CN[CH](C(=O)O)C(C)C; X6 = O=C(CCC[*:2])[*:1]
# Tests used:
# [1] = P-glycoprotein substrates identified in KB-3-1 adenocarcinoma cell line, qHTS therapeutic library screen (AID 1346986); also: nearly all actives have a fitted effect of over 60% in size;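 also: potency is for cytotoxicity meaning loss of cell viability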
# Method in brief: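 KB-3-1 parental cells and P-gp-overexpressing KB-8-5-11 (colchicine omitted during assay) plated at 500 cells/well, dosed in dose-response, incubated 72 h at 37 degree C. CellTiter-Glo luminescence read; KB-8-5-11 also tested with tariquidar.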
# [2] = P-glycoprotein substrates identified in KB-8-5-11 adenocarcinoma cell line, qHTS therapeutic library screen (AID 1346987); also: nearly all actives have a fitted effect of over 65% in size; as to activity change, negative = cytotoxicity: series mostly up to about 44 µM
# Method in brief: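 P-gp-mediated resistance screen: KB-8-5-11 cells treated 72 h with compounds in dose-response. CellTiter-Glo viability.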
# Potency is read from the fitted curve at half-maximal effect.
smiles,measurement,setting,value
C=C1CCC2C(C)(COC3OC(COC(=O)CC(=O)O)C(O)C(O)C3O)CCCC2(C)C1CCC1=CCOC1=O (stereo not drawn),Potency,[1],inactive
same,Potency,[2],inactive
COCC(=O)N1CCc2cc(-c3csc(NC(=O)c4cc(OC)cc(OC)c4)n3)ccc21,Potency,[1],inactive
same,Potency,[2],inactive
OC[C@H]1O[C@@H](Oc2cc(O)cc(/C=C/c3ccc(O)cc3)c2)[C@H](O)[C@@H](O)[C@@H]1O,Potency,[1],inactive
same,Potency,[2],inactive
COC1=CC(=O)O[C@@H](/C=C/c2ccccc2)[C@@H]1O,Potency,[1],inactive
same,Potency,[2],inactive
COc1c2c(c(C)c3c1C(=O)OC3)O[C@@]1(C)C[C@@H](O)[C@]34O[C@](OC)(CC[C@]3(C)[C@H]1C2)OC4(C)C,Potency,[1],inactive
same,Potency,[2],inactive
CC(=O)C1CCC2(C)C3=C(CCC12C)C1(C)CCC(=O)C(C)(C)C1CC3 (stereo not drawn),Potency,[1],inactive
same,Potency,[2],inactive
C[C@@H]1O[C@@H](O[C@H]2[C@H](OC(=O)[C@]34CCC(C)(C)C[C@H]3C3=CCC5[C@@]6(C)C[C@H](O)[C@H](O[C@@H]7O[C@H](CO)[C@@H](O[C@@H]8O[C@H](CO)[C@@H](O)[C@H](O)[C@H]8O)[C@H](O)[C@H]7O)[C@@](C)(CO)C6[C@H](O)C[C@@]5(C)[C@]3(C)C[C@H]4O)OC[C@H](O)[C@@H]2O)[C@H](O)[C@H](O)[C@H]1O[C@@H]1OC[C@@H](O)[C@H](O[C@@H]2OC[C@](O)(CO)[C@H]2O)[C@H]1O (stereo partly drawn),outcome,[1],inactive [at 9.29 µM]
same,outcome,[2],inactive [at 9.29 µM]
CC1(C)CC[C@]2(C(=O)O)CC[C@]3(C)C(=CCC4[C@@]5(C)CC[C@H](O[C@@H]6O[C@H](C(=O)O)[C@@H](O)[C@H](O)[C@H]6O)C(C)(CO)C5CC[C@]43C)C2C1 (stereo partly drawn),Potency,[1],inactive
same,Potency,[2],inactive
Cc1cc(O)c(C(C)C)cc1O[C@@H]1O[C@H](CO)[C@@H](O)[C@H](O)[C@H]1O,Potency,[1],inactive
same,Potency,[2],inactive
COc1ccc2c(c1O)OC[C@H]1c3ccc(O)cc3O[C@@H]21,Potency,[1],inactive
same,Potency,[2],inactive
C/C=C(\C)C(=O)O[C@@H](C)[C@H]1CC[C@]2(O)C3CCC4C[C@@H](OC5CC(OC)C(OC6CC(OC)C(OC7CC(OC)C(OC8OC(C)C(OC9OC(CO)C(O)C(O)C9O)C(OC)C8O)C(C)O7)C(C)O6)C(C)O5)CC[C@]4(C)C3[C@H](O)[C@@H](O)[C@]12C (stereo partly drawn),outcome,[1],inactive [at 9.29 µM]
same,"activity change, negative = cytotoxicity",[2],2.39% [at 9.29 µM]
CC1=CC(=O)CC(C)(C)C1(O)CCC(C)O (stereo not drawn),Potency,[1],inactive
same,Potency,[2],inactive
C/C=C(/C)C(=O)O[C@H]1C=C(C)C[C@H](OC(=O)c2ccc(O)cc2)C2[C@](O)(C(C)C)CC[C@@]21C (stereo partly drawn),Potency,[1],inactive
same,Potency,[2],inactive
CC1CC(O)CC(C)(C)C1(O)CCO (stereo not drawn),Potency,[1],inactive
same,Potency,[2],inactive
OC[C@H]1O[C@@H](OC(CCCCc2ccc(O)cc2)CCc2ccc(O)cc2)[C@H](O[C@@H]2OC[C@](O)(CO)[C@H]2O)[C@@H](O)[C@@H]1O (stereo partly drawn),Potency,[1],inactive
same,Potency,[2],inactive
C=CC(C)(O)CC/C=C(\C)C(=O)OCC1OC(OC2CCC3(C)C(CCC4(C)C3CC=C3C5CC(C)(C)C(O)CC5(C(=O)O)CCC34C)C2(C)C)C(O)C(OC2OC(CO)C(O)C(OC3OC(CO)C(O)C(OC4OC(COC5OC(CO)C(O)C(O)C5O)C(O)C(O)C4O)C3O)C2O)C1O (stereo not drawn),outcome,[1],inactive [at 9.29 µM]
same,"activity change, negative = cytotoxicity",[2],5.27% [at 9.29 µM]
CCC(C)/C=C(C)/C=C/C1=CC2=C(Cl)C(=O)C(C)(OC(C)=O)C(=O)C2=CN1CCCC(=O)O (stereo not drawn),Potency,[1],inactive
same,Potency,[2],inactive
CC(CCC1(O)OC2CC3C4CCC5CC(O[C@@H]6O[C@H](CO)[C@@H](O)[C@H](O)[C@H]6O[C@@H]6OC[C@@H](O)[C@H](O)[C@H]6O)C(O)CC5(C)C4CCC3(C)C2C1C)CO[C@@H]1O[C@H](CO)[C@@H](O)[C@H](O)[C@H]1O (stereo partly drawn),outcome,[1],inactive [at 9.29 µM]
same,outcome,[2],inactive [at 9.29 µM]
CC1(C)O[C@@]2(C)CC[C@@H]1C[C@@H]2OC1OC(CO)C(O)C(O)C1O (stereo partly drawn),Potency,[1],inactive
same,Potency,[2],inactive
CC12CCC3C(C)(C)C(O)CCC3(C)C1Cc1c(oc(C(=O)O)cc1=O)O2 (stereo not drawn),Potency,[1],inactive
same,Potency,[2],inactive
C[C@@H]1O[C@@H](O[C@@H]2[C@@H](O)[C@H](O[C@@H]3[C@@H](O)[C@@H](O)[C@H](O[C@H]4[C@H](OC(=O)[C@]56CCC(C)(C)C[C@H]5C5=CCC7[C@@]8(C)C[C@H](O)[C@H](O[C@@H]9O[C@@H](C)[C@H](O)[C@@H](O)[C@H]9O)[C@@](C)(CO)C8CC[C@@]7(C)[C@]5(C)C[C@H]6O)O[C@H](C)[C@H](O)[C@@H]4O)O[C@H]3C)OC[C@H]2O)[C@H](O)[C@H](O)[C@H]1O (stereo partly drawn),outcome,[1],inactive [at 9.29 µM]
same,"activity change, negative = cytotoxicity",[2],4.66% [at 9.29 µM]
CC1OC(OC2C(CO)OC(OCC3OC(OC(=O)C45CCC(C)(C)CC4C4=CCC6C7(C)CCC(OC8OC(C(=O)O)C(O)C(OC9OC(CO)C(O)C(O)C9O)C8O)C(C)(C)C7CCC6(C)C4(C)CC5)C(O)C(O)C3O)C(O)C2O)C(O)C(O)C1O (stereo not drawn),outcome,[1],inactive [at 9.29 µM]
same,outcome,[2],inactive [at 9.29 µM]
N#CC1C(=O)Nc2scc(-c3ccc(-c4ccccc4O)cc3)c2C1=O (stereo not drawn),Potency,[1],inactive
same,Potency,[2],inactive
C[C@@H]1C[C@H](O[C@@H]2O[C@H](CO[C@@H]3OC[C@](O)(CO)[C@H]3O)[C@@H](O)[C@H](O)[C@H]2O)CC(C)(C)[C@H]1/C=C/[C@@H](C)O,Potency,[1],inactive
same,Potency,[2],inactive
CC[C@H](C)[C@@H]1NC(=O)[C@H](Cc2ccc(OC)cc2)NC(=O)CCCSC[C@@H](C(=O)N2CCC[C@H]2C(=O)N[C@@H](CC(C)C)C(=O)NCC(N)=O)NC(=O)[C@H](CC(N)=O)NC(=O)[C@H](CCC(N)=O)NC1=O (Y(Me)IQNCPLG-NH2; linker N-5 via X6),Potency,[1],inactive
same,Potency,[2],inactive
Cc1c(N2C(=O)c3ccc(C(=O)O)cc3C2=O)c(=O)n(-c2ccccc2)n1C,Potency,[1],inactive
same,Potency,[2],inactive
COC1CC(=O)CCC(C)OC(=O)CC1O (stereo not drawn),Potency,[1],inactive
same,Potency,[2],inactive
CC1CC(=O)C2=C(O1)OC1(C)CCC3C(C)(C)C=CC(=O)C3(C)C1C2 (stereo not drawn),Potency,[1],inactive
same,Potency,[2],inactive
Cc1cc(N2CCCCC2)nc2ccccc12,Potency,[1],inactive
same,Potency,[2],inactive
C=CCc1ccc(O[C@@H]2O[C@H](CO)[C@@H](O)[C@H](O)[C@H]2O)c(OC)c1,Potency,[1],inactive
same,Potency,[2],inactive
CC(C(=O)O)C1CCC2(C)C3C(=O)C=C4C(CCC(=O)C4(C)C)C3(C)CCC12C (stereo not drawn),Potency,[1],inactive
same,Potency,[2],inactive
CC(C)NC[C@H](O)COc1ccc(CCOCC2CC2)cc1,Potency,[1],inactive
same,Potency,[2],inactive
CC(=O)c1cnc2ccc(-c3cc(Cl)c(O)c(Cl)c3)nc2c1NC1CCC(CN(C)C)CC1 (stereo not drawn),Potency,[1],13 nM (active)
same,Potency,[2],119 nM (active) and 23.1 nM (active)
CC(C)C(C(=O)N1CCCC1C(=O)O)N(C)C(=O)C(O)Cc1ccccc1 (stereo not drawn) (H-[PhLac]-[NMeV]-Pro-OH; configuration not given here),Potency,[1],inactive
same,Potency,[2],inactive
CCOc1nc2cccc(C(=O)OCc3oc(=O)oc3C)c2n1Cc1ccc(-c2ccccc2-c2noc(O)n2)cc1,Potency,[1],inactive
same,Potency,[2],inactive
CC(=O)O[C@@H]1[C@H](O[C@@H]2OC[C@](O)(CO)[C@H]2O)[C@@H](O[C@@H]2O[C@@H](C)[C@H](O)[C@@H](O)[C@H]2O)[C@H](OC(=O)[C@]23CCC(C)(C)C[C@H]2C2=CCC4[C@@]5(C)C[C@H](O)[C@H](O[C@@H]6O[C@H](C(=O)O)[C@@H](O)[C@H](O)[C@H]6O)[C@@](C)(C(=O)O)C5CC[C@@]4(C)[C@]2(C)CC3)O[C@@H]1C (stereo partly drawn),outcome,[1],inactive [at 9.29 µM]
same,"activity change, negative = cytotoxicity",[2],1.88% [at 9.29 µM]
C[C@@H](O)[C@H](N)C(=O)N1CCC[C@H]1C(=O)N1CCC[C@H]1C(=O)N[C@H](C(N)=O)[C@@H](C)O (H-TPPT-NH2),outcome,[1],inactive [at 9.29 µM]
same,outcome,[2],inactive [at 9.29 µM]
C[C@@H]1O[C@@H](O[C@H]2[C@H](O[C@H]3CC[C@@]4(C)C(CC[C@]5(C)C4CC=C4[C@@H]6CC(C)(C)CC[C@]6(C(=O)O)CC[C@]45C)[C@]3(C)CO)OC[C@H](O)[C@@H]2O)[C@H](O)[C@H](O[C@@H]2OC[C@@H](O)[C@H](O)[C@H]2O)[C@H]1O (stereo partly drawn),outcome,[1],inactive [at 9.29 µM]
same,"activity change, negative = cytotoxicity",[2],-3.86% [at 9.29 µM]
CC[C@H]1OC(=O)[C@H](C)[C@@H](O[C@H]2C[C@@](C)(OC)[C@@H](O)[C@H](C)O2)[C@H](C)[C@@H](O[C@@H]2O[C@H](C)C[C@H](N(C)C)[C@H]2O)[C@@](C)(O)C[C@@H](C)[C@@H]2N[C@@H](COCCOC)OC([C@H]2C)[C@]1(C)O,Potency,[1],inactive
same,Potency,[2],inactive
O=C(NC[C@H](O)CN1CCc2ccccc2C1)c1cc(NC2COC2)ncn1,Potency,[1],inactive
same,Potency,[2],inactive
C[C@H]1CC[C@@]2(OC1)O[C@H]1CC3C4CC=C5C[C@H](O)C[C@@H](O[C@@H]6O[C@@H](C)[C@H](O)[C@@H](O)[C@H]6O[C@@H]6O[C@@H](C)[C@H](O)[C@@H](O)[C@H]6O)[C@]5(C)C4CC[C@]3(C)[C@H]1[C@@H]2C (stereo partly drawn),Potency,[1],inactive
same,Potency,[2],inactive
COc1ccc(C)c2sc(NC(=O)c3ccncc3)nc12,Potency,[1],inactive
same,Potency,[2],inactive
C[C@@H]1O[C@@H](O[C@H]2[C@H](OC(=O)C34CCC5(C)C(=CCC6C7(C)CC(O)C(O[C@@H]8O[C@H](C(=O)O)[C@@H](O)[C@H](O)[C@H]8O)C(C)(C(=O)O)C7CCC65C)C3CC(C)(C)CC4O)O[C@H](C)[C@@H](O)[C@@H]2O)[C@H](O)[C@@H](O[C@@H]2OC[C@](O)(CO)[C@H]2O[C@@H]2O[C@H](CO)[C@@H](O)[C@H](O)[C@H]2O)[C@H]1O (stereo partly drawn),outcome,[1],inactive [at 9.29 µM]
same,"activity change, negative = cytotoxicity",[2],5.75% [at 9.29 µM]
CC1(C)CCC2(C(=O)OC3OC(COC4OC(CO)C(O)C(O)C4O)C(O)C(O)C3O)CCC3(C)C(=CCC4C5(C)CCC(O)C(C)(C(=O)O)C5CCC43C)C2C1O (stereo not drawn),outcome,[1],inactive [at 9.29 µM]
same,outcome,[2],inactive [at 9.29 µM]
